Reference: the supplement of paper PMC10681739

Columns and labels:
[1] = biological target: T1, ETS1 (UniProt P14921); assay: ETS1 binding intensity (PBM fluorescence), ETS1 alone (arbitrary fluorescence units); higher = stronger binding; details: ETS1 concentration 1 nM; RUNX1 concentration 0 nM
T1 sequence: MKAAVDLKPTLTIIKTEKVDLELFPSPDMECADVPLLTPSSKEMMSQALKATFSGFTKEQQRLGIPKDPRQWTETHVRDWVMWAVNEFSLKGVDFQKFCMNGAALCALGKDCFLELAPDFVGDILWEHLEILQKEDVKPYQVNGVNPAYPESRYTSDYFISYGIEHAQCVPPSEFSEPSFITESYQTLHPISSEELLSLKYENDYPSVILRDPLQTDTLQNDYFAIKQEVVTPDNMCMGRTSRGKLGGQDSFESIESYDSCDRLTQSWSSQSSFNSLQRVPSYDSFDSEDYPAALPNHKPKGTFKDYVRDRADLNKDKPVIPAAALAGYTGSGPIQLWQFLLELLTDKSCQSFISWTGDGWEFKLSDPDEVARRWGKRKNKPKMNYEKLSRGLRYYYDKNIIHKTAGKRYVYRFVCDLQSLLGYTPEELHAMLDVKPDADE

[2] = biological target: RUNX1 (UniProt Q01196); assay: RUNX1 binding intensity (PBM fluorescence), RUNX1 alone (arbitrary fluorescence units); higher = stronger binding; details: RUNX1 concentration 2 nM; ETS1 concentration 0 nM
Chain of RUNX1 (Q01196 whole entry): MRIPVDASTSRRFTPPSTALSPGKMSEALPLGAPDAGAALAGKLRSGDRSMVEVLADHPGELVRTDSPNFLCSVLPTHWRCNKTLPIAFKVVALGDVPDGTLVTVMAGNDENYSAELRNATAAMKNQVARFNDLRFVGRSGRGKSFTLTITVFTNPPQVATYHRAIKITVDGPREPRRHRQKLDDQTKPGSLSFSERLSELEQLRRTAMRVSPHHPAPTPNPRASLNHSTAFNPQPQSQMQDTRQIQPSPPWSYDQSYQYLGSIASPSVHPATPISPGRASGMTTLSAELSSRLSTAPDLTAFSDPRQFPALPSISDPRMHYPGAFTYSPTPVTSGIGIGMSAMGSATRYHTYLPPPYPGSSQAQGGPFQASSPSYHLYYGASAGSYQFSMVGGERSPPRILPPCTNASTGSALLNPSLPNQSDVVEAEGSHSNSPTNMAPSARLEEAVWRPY
Description: (§1)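 Cooperative gcPBM on 36-bp genomic probes with neighbouring ETS1 and RUNX1 sites. Recombinant human RUNX1 (2 nM) was incubated alone or with ETS1 (25 nM) and detected with anti-RUNX1 antibody plus Alexa488 secondary. Values are medians over 4 replicate spots; the RUNX1+ETS1 data were normalised to the RUNX1-only data. The probes sit in constant array flanks that are not printed.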

[3] = biological target: T1, ETS1; assay: ETS1 binding intensity (PBM fluorescence) in presence of RUNX1, normalised to ETS1-only experiment (arbitrary fluorescence units); higher = stronger binding; details: ETS1 concentration 1 nM; RUNX1 concentration 25 nM
[4] = biological target: RUNX1 (UniProt Q01196); assay: RUNX1 binding intensity (PBM fluorescence) in presence of ETS1, normalised to RUNX1-only experiment (arbitrary fluorescence units); higher = stronger binding; details: RUNX1 concentration 2 nM; ETS1 concentration 25 nM
Description: as §1
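Wherever RUNX1 binding intensity (PBM fluorescence) in presence of ETS1, normalised to RUNX1-only experiment is given: Full-length recombinant human ETS1 or RUNX1 bound to double-stranded 36-bp genomic probes on microarrays, detected by protein-specific primary antibody and Alexa488 secondary, spot fluorescence as median of four replicate spots.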
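Wherever RUNX1 binding intensity (PBM fluorescence), RUNX1 alone is given: Full-length recombinant human RUNX1 bound to double-stranded 36-bp genomic probes on a high-density microarray, scored as Alexa488 fluorescence per spot via anti-RUNX1 antibody, median of four replicate spots.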

| Sequence | ETS1 binding intensity [1] | RUNX1 binding intensity [2] | ETS1 binding intensity [3] | RUNX1 binding intensity [4] |
| --- | --- | --- | --- | --- |
| CTGCACTTCCGGTCAGGCGGTCGGGCTGCGGGGCCC | 5690 | 739 | 6710 | 2680 |
| TGACGGCAGGCAGGATGTGGTGAGACAAATCCACTC | 4070 | 904 | 8840 | 2660 |
| TTCAGGAAATGCAAACGGCTGCAGAGACCGCAGAGG | 499 | 793 | 2490 | 1090 |
| CTAGCAGGAAACAGACAGACCCAGCCACAGAATCTC | 470 | 919 | 519 | 884 |
| CTGCCGCGACAGACAGGATGTGGCTTCTGCTCTGTC | 8750 | 610 | 16900 | 1960 |
| AGCGTTTCCTGCCTGTCTGGGGCTGACAAACCACAA | 623 | 930 | 492 | 2120 |
| AGTTTCTCAGCTTCCTGTGTGGTTTTCTTGATCTGC | 1480 | 1620 | 2630 | 4280 |
| GACTCCCTCAGCGGATGCGGGTGCTGCTGCTGCTGC | 1290 | 743 | 1400 | 1250 |
| GGCTGGGGCGGTATCCTGTGGTCTTACTCTGGTGAC | 445 | 1520 | 437 | 2620 |
| ACCGGGTGCTGAGGAGGAAGTGGTTGCTATAACCCC | 2350 | 741 | 3420 | 1120 |
| TGGAACAATGCTGCTTCCTGTGGGTGTCCCCCGGCC | 1140 | 698 | 1400 | 1330 |
| GCGCAAGCAGGAAGCGTTTGCGGTGATCCCGGCGAC | 1890 | 746 | 9000 | 2000 |
| GACTGGTTTCCTGGTTTTGATGTGGTTTAGAGAAAA | 504 | 1080 | 630 | 2170 |
| AAATCACGTACCCGGAAACCACATGCACAGAAGTGG | 2010 | 980 | 2930 | 1550 |
